Inconclusive results are not listed. Where a structure was tested more than once in an assay, its records may differ in their call. Activity calls are given as the source filed them. The calls were made as follows: active = hit-call score of the fitted dose curve at least 0.9, where 1 is the maximum; inconclusive = response in the unintended direction; inactive = score below 0.9.

Read-out in this test: xenobiotic metabolism (CYP1A1), CYP1A1 (gene 1543)
Put plainly: CLD_CYP1A1_24hr: CellzDirect (CLD) Gene Expression Assay for xenobiotic metabolism (CYP1A1) at 24 hours (AID 2283673). On the procedure:
CLD_24hr is a cell-based, multiplexed-readout assay that uses hepatocyte, a human liver primary cell, with measurements taken at 24 hours after chemical dosing in a 96-well plate.CLD_CYP1A1_24hr is one of 16 assay component(s) measured or calculated from the CLD_24hr assay. It is designed to make measurements of mRNA induction, a form of inducible reporter, as detected with chemiluminescence signals by Quantitative Nuclease Protection Assay (qNPA) technology.Data from the assay component CLD_CYP1A1_24hr was analyzed at the endpoint, CLD_CYP1A1_24hr, in the positive analysis fitting direction relative to DMSO as the negative control and baseline of activity. Using a type of inducible reporter, gain-of-signal activity can be used to understand changes in the reporter gene as they relate to the gene CYP1A1. Furthermore, this assay endpoint can be referred to as a primary readout. To generalize the intended target to other relatable targets, this assay endpoint is annotated to the cyp intended target family, where subfamily is xenobiotic metabolism.
Human hepatocyte cultures were treated daily for two consecutive days with fresh dosing solutions containing appropriate concentrations of the 320 ToxCast chemicals (chemical identities were blinded to CellzDirect and other ToxCast collaborators), vehicle control (0.2% DMSO), and positive control inducers as summarized in Table 1. Due to the large number of treatment groups and chemicals examined, the ToxCast chemicals were divided into two groups (spanning two independent cultures of hepatocytes from separate donor preparations (Hu778: ToxCast plates 1 and 2; Hu776: ToxCast plates 3 and 4). Each preparation of human hepatocyte cultures was treated with respective vehicle control, medium only control, set of six positive controls/reference chemicals for the five hepatic receptor pathways, and a subset of eight of the ToxCast chemicals (indoxacarb, pyrithiobac-sodium, norflurazon, cyhalofop-butyl, methomyl, thiram, acetochlor, and propiconazole). These replicate data, coupled with internal replicates designed within the blinded ToxCast chemical library, provided additional data to evaluate interindividual differences between hepatocyte preparations and their potential impact on chemical profiles.Cell morphology and integrity were evaluated using phase-contrast microscopy as an indicator of hepatocyte cell health (Tyson & Green, 1987). Cultures for each treatment group (i.e., media, vehicle [0.2% DMSO], positive control inducers [multiple concentrations], and the ToxCast chemicals [multiple concentrations]) were observed and cell morphology was assessed relative to vehicle control cultures at each harvest time point (0, 6, 24, or 48 h). […] Images were evaluated at the conclusion of the study to assess changes in cell integrity and account for the effects of chemical exposure on uncharacteristic changes in concentration-dependent gene expression profiles. The results from these determinations of apparent cytotoxicity were annotated (yes/no) alongside the corresponding qNPA data for reference.At the conclusion of each treatment period, hepatocyte cultures (96-well) were washed with 1 volume of HBSS, lysed by addition of 25 ul ArrayPlate lysis buffer (HTG, Tucson, AZ), and 70 ul/well of Denaturation Oil, denatured by incubation at 95C for 10 min, and frozen at approximately -70C until analysis by nuclease protection assay (qNPA) (Roberts et al., 2007). For qNPA analysis, cell lysates were thawed at 50C for approximately 30 min, qNPA probes were added, and samples were incubated at 95C for 10 min to begin the detection process by denaturing the target RNA, dissociating the duplexes and secondary structure hybridization. At the conclusion of the hybridization period, S1 nuclease reagent was added to each sample to digest all nonprotected nucleotides at 50C for 60-90 min. […]
Take `C#CCOS(=O)OC1CCCCC1Oc1ccc(C(C)(C)C)cc1` (stereo not given): the AC50 (as a rule, the concentration at which the activity in the assay is half-maximal) was 20 µM (active).
Regarding `CC(C)(C)c1ccc(CSc2cnn(C(C)(C)C)c(=O)c2Cl)cc1`, the AC50 was 20 µM (active).
Turning to `CCCCOC(=O)c1ccccc1C(=O)OCCCC`, the compound was called inactive and the half-maximal activity concentration (AC50) was 4.22 µM (active).
With `CC(C)C1(C)N=C(c2nc3ccccc3cc2C(=O)O)NC1=O` (stereo not given), the result was inactive.
As for `CCCCNC(=O)n1c(NC(=O)OC)nc2ccccc21`, the AC50 was 20 µM (active).
On the same count and under the same terms, in the case of `CCNc1nc(Cl)nc(NC(C)C)n1` it was 4.27 µM (active).
Turning to `COc1nc(C)nc(NC(=O)NS(=O)(=O)c2ccccc2Cl)n1`, the outcome was inactive.
Take `O=C(O)c1nc(Cl)ccc1Cl`: the concentration at half-maximal activity (AC50) was 7.87 µM (active).
For `CC1=C(C(=O)Nc2ccccc2)SCCO1`, the concentration at half-maximal activity (AC50) was 20 µM (active).
Consider `CCCC1COC(Cn2cncn2)(c2ccc(Cl)cc2Cl)O1` (stereo not given), for which the AC50 is 6.46 µM (active).
On to `COc1ccc(C(c2ccc(OC)cc2)C(Cl)(Cl)Cl)cc1`, for which the outcome was inactive.
In the case of `COC(=O)N(OC)c1ccccc1COc1ccn(-c2ccc(Cl)cc2)n1`, the half-maximal activity concentration (AC50) is 1.9 µM (active).
`COP(=S)(OC)Oc1nc(Cl)c(Cl)cc1Cl`: the half-maximal activity concentration (AC50) was 3.97 µM (active).
With `O=C(O)COc1nc(Cl)c(Cl)cc1Cl`, the compound was classed as inactive.
As to `N#Cc1cc(Br)c(O)c(Br)c1`, the AC50 was 20 µM (active).
As for `Fc1ccc(Oc2ccnc3cc(Cl)cc(Cl)c23)cc1`, the concentration at half-maximal activity (AC50) is 2.49 µM (active).
For the compound `CCON=C(CC)C1=C(O)CC(c2c(C)cc(C)cc2C)CC1=O` (stereo not given), the compound was classed as inactive.
The same measure, in the same setting: in the case of `C=CCC1=C(C)C(OC(=O)C2C(C=C(C)C)C2(C)C)CC1=O` (stereo not given) it was “inactive”.
Regarding `CC1COC(Cn2cncn2)(c2ccc(Oc3ccc(Cl)cc3)cc2Cl)O1` (stereo not given), the concentration at half-maximal activity (AC50) is 1.94 µM (active).
In the case of `COc1nc(NC(C)C)nc(NC(C)C)n1`, the concentration at half-maximal activity (AC50) was 3.47 µM (active).
Consider `COC(=O)c1ccccc1C(=O)OC`, for which the result was inactive.
In the case of `C=CC1(C)OC(=O)N(c2cc(Cl)cc(Cl)c2)C1=O` (stereo not given), the AC50 is 0.317 µM (active).
In the case of `CCc1nn(C)c(C(=O)NCc2ccc(C(C)(C)C)cc2)c1Cl`, the AC50 was 7.44 µM (active).
Still for that read-out and setting: the value for `Cc1ccc(-c2c(Cl)nc(C#N)n2S(=O)(=O)N(C)C)cc1` was 8.2 µM (active).
In the case of `COc1nc(C)nc(NC(=O)NS(=O)(=O)c2ccccc2CCC(F)(F)F)n1`, the result was inactive and the AC50 is 20 µM (active).
As to `CCOP(=S)(OCC)SCn1c(=O)oc2cc(Cl)ccc21`, the AC50 is 5.28 µM (active).
On the same count and under the same terms, the value for `Oc1ccccc1-c1ccccc1` was 35.9 µM (active).
In the case of `CNC(=S)S`, the compound was called inactive.
On the same count and under the same terms, in the case of `COc1cnc(OC)n2nc(NS(=O)(=O)c3c(OCC(F)F)cccc3C(F)(F)F)nc12` it was “inactive”; in that of `COC(=O)C(C)Oc1ccc(Oc2ccc(Cl)cc2Cl)cc1` (stereo not given), “inactive”; in that of `C=CCC1=C(C)[C@@H](OC(=O)[C@@H]2[C@@H](C=C(C)C)C2(C)C)CC1=O`, “inactive”.
Consider `O=C(Nc1ccccc1)Nc1ccnc(Cl)c1`, for which the AC50 was 10.4 µM (active).
The same measure, in the same setting: in the case of `CN(C)C(=S)SSC(=S)N(C)C` it was 35 µM (active); in that of `CC(C)Oc1cc(-n2nc(C(C)(C)C)oc2=O)c(Cl)cc1Cl`, 4.05 µM (active); in that of `CCNc1nc(Cl)nc(NCC)n1`, 5.56 µM (active).
On the same count and under the same terms, the value for `CCOC(=O)C(Cl)Cc1cc(-n2nc(C)n(C(F)F)c2=O)c(F)cc1Cl` (stereo not given) was 0.39 µM (active).
With `Cc1cc(Cl)ccc1OCC(=O)O`, the outcome was inactive.
`Cc1c(F)c(F)c(COC(=O)C2C(/C=C(\Cl)C(F)(F)F)C2(C)C)c(F)c1F` (stereo not given): the outcome was inactive.

These data come from PubChem BioAssay (EPA / NIEHS).
